Each structure is given as a SMILES string. Inconclusive results are not listed. A call without a number means that no potency is given here. The source made the active and inactive calls. Calls follow the shape of the dose curve; as a rule, active = well fitted inhibition curve with a large enough effect in the signal ratio in the repeat runs (not every such curve was filed as active); inconclusive = weak or mixed curves, or effect the other way; inactive = no such curve, though single readings can be large or run the other way; the % refers to the signal ratio.
Potency is read from the fitted curve at half-maximal effect.

In the assay the target is Estrogen receptor beta (Homo sapiens) (UniProt Q92731). Put plainly: qHTS assay to identify small molecule antagonists of the estrogen receptor beta (ER-beta) signaling pathway (AID 1259378). The settings on record: ER-beta-UAS-bla HEK293T, beta-lactamase FRET ratio, 16 h; series mostly up to 92.4 µM. From the text: National Center for Advancing Translational Sciences [NCATS]
Estrogen receptor beta (Homo sapiens), sequence (Q92731 whole entry, looked up): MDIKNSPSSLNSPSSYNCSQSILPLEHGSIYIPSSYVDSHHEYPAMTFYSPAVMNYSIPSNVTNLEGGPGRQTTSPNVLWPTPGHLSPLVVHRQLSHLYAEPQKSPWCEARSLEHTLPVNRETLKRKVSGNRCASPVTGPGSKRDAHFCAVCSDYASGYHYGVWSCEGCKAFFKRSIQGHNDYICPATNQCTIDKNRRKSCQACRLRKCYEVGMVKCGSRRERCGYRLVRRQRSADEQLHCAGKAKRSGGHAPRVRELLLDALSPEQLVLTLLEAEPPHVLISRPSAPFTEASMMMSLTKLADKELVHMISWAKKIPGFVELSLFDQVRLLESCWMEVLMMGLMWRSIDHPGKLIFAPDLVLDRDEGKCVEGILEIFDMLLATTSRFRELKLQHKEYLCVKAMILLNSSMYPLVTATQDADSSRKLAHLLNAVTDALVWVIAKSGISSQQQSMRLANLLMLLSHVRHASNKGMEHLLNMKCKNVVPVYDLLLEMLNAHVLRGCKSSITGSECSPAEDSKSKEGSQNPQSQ
NIH Chemical Genomics Center [NCGC]
U.S. Environmental Protection Agency [EPA]
National Institutes of Environmental Health Sciences [NIEHS]
National Toxicology Program [NTP]
U.S. Food and Drug Administration [FDA]
Estrogen receptor (ER), a nuclear hormone receptor, plays an important role in development, metabolic homeostasis and reproduction. Two subtypes of ER, ER-alpha and ER-beta, have similar expression patterns with some uniqueness in both types. Endocrine disrupting chemicals (EDCs) and their interactions with steroid hormone receptors like ER causes disruption of normal endocrine function. To identify the compounds that inhibit ER signaling, an ER-beta-UAS-bla GripTite cell line (Life Technologies, Madison, WI, USA) containing a beta-lactamase reporter gene under the control of an UAS response element was used to screen Tox21 10K compound library.
Tox21 Assay Protocol Summary:
ER-beta-UAS-bla HEK293T cells were dispensed at 2,000 cells/4 uL of assay medium containing 2% charcoal stripped FBS per well into black wall/clear-bottom 1536-well plates using a Multidrop Combi (ThermoFisher Scientific, Waltham, MA) dispenser. After the assay plates were incubated at a 37C and 5% CO2 for 6 hr, 23 nL of compounds dissolved in DMSO, positive controls or DMSO only was transferred to the assay plate by a Pintool station (Kalypsys, San Diego, CA), followed by addition of 1 uL (1nM as final concentration) of 17-beta-estradiol (E2) in assay medium using a BioRAPTR FRD (Flying Reagent Dispenser, Aurora Discovery, San Diego, CA). The plates were incubated at 37C and 5% CO2 for 16 hr. Then 1 uL of LiveBLAzerTM B/G FRET substrate was added using a Flying Reagent Dispenser, the plates were incubated at room temperature for 2 hours, and fluorescence intensity was measured by an Envision plate reader (PerkinElmer, Shelton, CT).
With `CC1(C)[C@H](/C=C2\CCSC2=O)[C@@H]1C(=O)OCc1coc(Cc2ccccc2)c1`, the Potency entry is “inactive”. The result for `Clc1ccc(C(Cl)(Cl)Cl)cc1Cl` reads “inactive”; that for `Nc1ccccc1-c1ccccc1`, “inactive”; that for `Oc1cc(Cl)c(Cl)c(Cl)c1Cl`, 13.4 µM (active). The value for `CN1[C@@H]2CC[C@H]1CC(O)C2` (stereo not given in full) was “inactive”; that for `COC(=O)C(C)N(C(=O)c1ccco1)c1c(C)cccc1C` (stereo not given) was “inactive”; that for `ClCBr` was “inactive”. The value for `S=C=Nc1ccccc1` was “inactive”; that for `CN(C)c1ccc(N)cc1` was 23.7 µM (active). As to `O=C(Nc1ccc(F)cc1F)c1cccnc1Oc1cccc(C(F)(F)F)c1`, the Potency entry is “inactive”. The result for `CN/C(=N\[N+](=O)[O-])NCc1cnc(Cl)s1` reads “inactive”. The value for `CCCCCCCCCCCCCCn1cc[n+](C)c1` was “inactive”.

`COc1ccc2c(c1OC)C(=O)O[C@@H]2[C@H]1c2cc3c(cc2CCN1C)OCO3`: the Potency result is “inactive”. Turning to `BrCC(Br)(Br)Br`, the Potency result is “inactive”. Take `ClC(Cl)C(Cl)(Cl)Cl`: the Potency entry was “inactive”. The value for `CCNc1nc(NC(C)C(C)C)nc(SC)n1` (stereo not given) was “inactive”; that for `CCC1(CC)C(=O)N=C(O)NC1=O` was “inactive”; that for `Clc1ccc(C2(Cn3cncn3)OCCO2)c(Cl)c1` was “inactive”. With `Cc1cnc2c(C(=O)O)c(Cl)ccc2c1`, the Potency entry is “inactive”. The result for `O=[N+]([O-])c1ccccc1-c1ccccc1` reads “inactive”; that for `CC(C)C(Br)C(=O)NC(N)=O` (stereo not given), “inactive”. The result for `O=[N+]([O-])c1ccc(CCl)cc1` reads “inactive”; that for `CCCCc1ccccc1`, “inactive”.

`COC(=O)c1ccccc1S(=O)(=O)NC(=O)Nc1nc(C)nc(OC)n1`: the Potency result was “inactive”. The value for `COc1cnc(OC)n2nc(NS(=O)(=O)c3c(OCC(F)F)cccc3C(F)(F)F)nc12` was “inactive”; that for `CCC1COC(Cn2cncn2)(c2ccc(Cl)cc2Cl)O1` (stereo not given) was “inactive”. As to `c1ccc(Nc2ccc(Nc3ccccc3)cc2)cc1`, the Potency was 0.136 µM (active).

For `CNC(=O)/C=C(\C)OP(=O)(OC)OC`, the Potency entry was “inactive”. The result for `O=S(=O)(O)F` reads “inactive”.

Turning to `CC(C)=CC1C(C(=O)OC(C#N)c2cccc(Oc3ccccc3)c2)C1(C)C` (stereo not given), the Potency entry is “inactive”.

For `CN`, the Potency result is “inactive”. Take `COc1nc(C)nc(NC(=O)NS(=O)(=O)c2ccccc2Cl)n1`: the Potency entry is “inactive”. Consider `NC(=O)C(Cl)Cl`, for which the Potency entry was “inactive”. Regarding `O=C(Cl)c1ccccc1F`, the Potency entry was “inactive”.

For `Brc1cccc(-c2ccccc2)c1`, the Potency entry is “inactive”. The result for `COP(=O)(OC)Oc1ccc([N+](=O)[O-])cc1` reads “inactive”; that for `CC(=O)[O][Pb]([c]1ccccc1)([c]1ccccc1)[c]1ccccc1`, 0.969 µM (active); that for `COc1ccc2[nH]cc(CCN(C(C)C)C(C)C)c2c1`, “inactive”.

Consider `CCC[CH2][Sn]([CH2]CCC)([O]C(C)=O)[O]C(C)=O`, for which the Potency was 0.174 µM (active).

Turning to `CC(Cc1ccc(OCC(=O)O)cc1)NCC(O)c1csc(C(F)(F)F)n1` (stereo not given), the Potency result was “inactive”.

(Values after PubChem BioAssay (Tox21).)
